Source: PubChem
Compounds with a hit are over-represented: about 1.5% of the library has one in this group of screens.
PrPC surface inh: cell surface PrPC inhibition, primary TR-FRET screen | P04156 | TR-FRET read-out | inhibition, % at 13.8 µM | 0.43% of 370,000 active | AID 720596; in the data active means inhibition above about 24%; further: 0% = median of the test wells and 100% = reference compound wells
Mtb hypoxia inh: Mtb hypoxia fluorescent reporter inhibition; M. tuberculosis hypoxia-regulated fluorescent reporter, fluorescence; fluorescence inhibition, % (concentration not given with the values); 0.1% of 300,000 active; AID 1159583; in the data active means fluorescence inhibition mostly above about 23%, no sharp cut-off; inactive means mostly below about 17%
PrP 5UTR inh: suppresses PrP 5' UTR mRNA reporter expression; AID 488862; 0.35% of 340,000 active; inhibition, % (no concentration beside the values); cell-based PrP 5' UTR mRNA reporter, plate reader; in the data active means inhibition above about 52%; further: 0 = median of the neutral control wells
VHR inh abs: inhibitors of human VHR1 phosphatase (DUSP3); recombinant VHR phosphatase, pNPP absorbance; inhibition, % at 13.3 µM; 0.52% of 290,000 active; in the data active means inhibition above about 50%
Target sequence (P51452 whole entry, looked up): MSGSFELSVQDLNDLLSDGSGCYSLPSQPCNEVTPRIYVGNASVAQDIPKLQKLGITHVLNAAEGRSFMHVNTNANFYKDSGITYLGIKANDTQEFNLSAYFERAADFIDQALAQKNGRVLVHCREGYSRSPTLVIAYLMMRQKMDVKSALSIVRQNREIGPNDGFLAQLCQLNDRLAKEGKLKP
SARS 3CLpro inh-1: SARS-CoV 3CLpro protease inhibition; P0C6X7; recombinant SARS-CoV 3CLpro, quenched FRET peptide cleavage; inhibition, % at 6 µM; 0.14% of 290,000 active; in the data active means inhibition above about 12%
MazF activator: activators of E. coli MazEF toxin-antitoxin RNase; activation, % at 20 µM; FAM/BHQ RNA-DNA oligo cleavage fluorescence, 5 h; 0.32% of 350,000 active; P0AE70; in the data active means activation above about 50%
Target sequence (P0AE70 whole entry, looked up): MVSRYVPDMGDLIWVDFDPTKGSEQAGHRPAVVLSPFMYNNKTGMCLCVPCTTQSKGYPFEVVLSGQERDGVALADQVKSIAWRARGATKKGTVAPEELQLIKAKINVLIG
SARS 3CLpro inh-2: confirmation of SARS coronavirus 3C-like protease inhibitors. shares compounds with SARS 3CLpro inh-1. QFRET protease activity assay, 3CLpro. inhibition, % at 6 µM. 36% of 380 active. AID 1879; in the data active means inhibition above about 13%
PrP UTR cherry: prion 5' UTR mRNA inhibition, cherry-pick retest; shares compounds with PrP 5UTR inh; cell-based prion protein 5' UTR reporter, plate reader; inhibition, % at 2.5 µM; 48% of 1,100 active; AID 504592; in the data active means inhibition above about 54%
* = called active by the depositor; . = no result given.

SMILES	PrPC surface inh	Mtb hypoxia inh	PrP 5UTR inh	VHR inh abs	SARS 3CLpro inh-1	MazF activator	SARS 3CLpro inh-2	others
CCc1ccc(N(C(=O)c2ccco2)C(C(=O)NC2CCCC2)c2cccnc2)cc1 (stereo unspecified)	-2	3	-15	6	16*	3	9
NC(=O)CCn1c(C(=O)c2cc(Cl)c(N)c(Cl)c2)c2ccccc2[n+]1[O-]	-8	2	-5	6	30*	-2	35*
Cc1cc(=O)oc2cc(NC(=O)Cc3ccccc3[N+](=O)[O-])ccc12	7	4	-36	4	17*	16	13*
CCCOC(=O)c1c(-c2ccc(C)cc2C)csc1NC(=O)C1C2CCC(O2)C1C(=O)O (stereo unspecified)	3	5	-16	-2	12*	-2	1
Cc1ccc(/C=C/C(=O)c2cc(Br)ccc2OC(=O)c2ccco2)cc1	-4	6	-25	3	23*	-3	32*
O=C(CCl)N=c1sccn1Cc1ccccc1Cl	1	.	-17	17	41*	6	58*
CC1CC(=NNc2nc3ccccc3[nH]2)CC(C)(C)C1 (stereo unspecified)	.	-20	.	.	.	.	.
COc1cccc(C(C(=O)Nc2ccc(F)cc2)N(C(=O)Cn2nnc3ccccc32)C2CC2)c1 (stereo unspecified)	-8	11	-17	27	33*	8	37*
CCc1ccc(-c2cc(C(=O)Nn3cnnc3)c3ccccc3n2)cc1	4	13	70*	6	-3	0	.	PrP UTR cherry=61*
COC(=O)C1=C(C(=O)OC)C2N(Cc3ccccc3)c3ccccc3[C@@]23CC(C(=O)OC)N(C(=O)NC2CCCCC2)C3=N1 (stereo partly specified)	.	5	.	.	.	.	.
COC(=O)C(CC(C)C)N(Cc1ccccc1)S(=O)(=O)N(Cc1ccc(OC)cc1)C(CC(C)C)C(=O)OC (stereo unspecified)	.	3	.	.	.	.	.
CS/C(N)=N/N=Cc1cc(C)ccc1O	.	12	.	.	.	.	.
O=C(NCCc1ccccc1F)c1ccc2c(c1)OCCO2	-6	.	89*	8	1	-2	.	PrP UTR cherry=93*
Cc1cc2cc(CNC(=O)c3ccco3)ccc2n1C	3	-6	-14	-13	.	-8	.
CCCN(CCC)C1=NC(=Cc2ccco2)C(=O)N1c1ccccc1	.	10	.	.	.	.	.
C/C(=N\N=C(/N)SC1CC(=O)N(c2cccc(Cl)c2)C1=O)c1cccs1 (stereo unspecified)	5	.	-25	22	13*	-9	2
Cc1ccc(NC(CNS(=O)(=O)c2ccc(Cl)cc2)c2ccccc2)cc1 (stereo unspecified)	0	.	-16	21	13*	7	8
COc1ccc(Nc2nc3c(C)cccc3cc2C#N)c(OC)c1	2	0	-2	-8	2	35	.
Cc1cc([N+](=O)[O-])nn1Cc1ccc(C(=O)NN=Cc2ccc(O)cc2O)cc1	.	11	.	.	.	.	.
COc1ccccc1C(=O)Nc1nc2ccccc2s1	4	.	92*	12	13*	3	0	PrP UTR cherry=93*
COc1ccccc1OCc1cc(C(=O)N(C)CCC2CCCCO2)no1 (stereo unspecified)	-2	10	-81	14	-8	-1	.
C[C@@]12C(=O)N(c3cccc(F)c3)C(=O)N1[C@H](c1ccc(F)cc1)[C@@H]1C(=O)N(C3CCCCC3)C(=O)[C@@H]12	.	.	-40	1	14*	-7	6
CC(CCC(C)C)=NNS(=O)(=O)c1ccc(C)c([N+](=O)[O-])c1	.	3	.	.	.	.	.
Cc1ccc(-c2cc3c(N=O)c4ccccc4c-3n[nH]2)cc1	-7	12	79*	36	-6	15	.	PrP UTR cherry=81*
COc1ccc(C2=Nn3c(nnc3-c3ccccc3F)SC2)cc1OC1CCCC1	16	.	-17	.	.	-9	.
CC1=C(C(=O)Nc2ccc(CC(=O)NCc3ccccc3C)cc2)SCCO1	2	6	-18	23	-3	5	.
CC(Cc1ccccc1)=NNC(=O)CNC(=O)c1cccc(F)c1	.	2	.	.	.	.	.
NNC(=O)c1[nH]c2ccc(Br)cc2c1-c1ccccc1	6	20	-16	3	3	5	.
